Experimental data reported in PubChem BioAssay AID504834 (National Center for Advancing Translational Sciences (NCATS), 2011).
Hit rate of the full screen: of about 320,000 compounds, about 22,000 (6.9%) were called active. About 27% were inconclusive and are not listed. Calls follow the shape of the dose curve; as a rule, active = well fitted inhibition curve with a large enough effect; inconclusive = small, poorly fitted or top-dose-only effect, or another doubt; inactive = no such curve, though single readings can be large or run the other way. Shown is part of a subset that was picked to be rich in actives. A call without a number means that no potency is given here. Where a SMILES comes first, the peptide text is derived from it. [ ]: non-standard residue; d: D form. The star is where a group is joined. ξ: configuration not given here. Cbz = O=C(OCc1ccccc1)*; ξL = CC(C)CC(N)C(=O)O; ξP = O=C(O)C1CCCN1

assay: Primary qHTS for delayed death inhibitors of the malarial parasite plastid, 96 hour incubation; settings: P. falciparum luciferase reporter growth; series mostly up to 28.7 µM
Method in brief: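 Readout is luminescence from an integrated firefly luciferase in P. falciparum. Red cells, 2% hematocrit and 0.05% parasitemia final, were cultured with compound through two parasite generations (96 hours) at 37 C, 5% CO2.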
Potency is read from the fitted curve at half-maximal effect.

| Structure (SMILES) | Potency |
| --- | --- |
| CC(=O)Nc1ccc(NC(=O)CC2CCCC2)cc1 | inactive |
| COc1cc(C(=O)N2CCN(C)CC2)cc(OC)c1OC | inactive |
| COc1ccc(-n2c(C)cc(C(=O)COC(=O)c3cc(OC)c(OC)cc3NC(=O)c3cccs3)c2C)cc1 | 2.62 µM (active) |
| Cc1ccc(S(=O)(=O)N2CC(=O)Nc3ccccc32)cc1C | 13.1 µM (active) |
| CC(C)CC(NC(=O)C1CCCN1C(=O)[C@@H](C)NC(=O)OCc1ccccc1)C(=O)NCC(N)=O (stereo partly specified) (Cbz-[dA][ξP][ξL]G-NH2) | inactive |
| Cc1cccc(-n2c(SCC(=O)Nc3cccc(S(=O)(=O)NC4=NCCCCC4)c3)nc3ccccc3c2=O)c1C | 5.22 µM (active) |
| Cc1ccc(CNC(=O)CCN2C(=O)[C@@H]3Cc4ccccc4CN3C2=O)cc1 | inactive |
| COc1cccc(NC(=O)CN(C)C(=O)CSC(=S)N2CCCC2)c1 | inactive |
| CC(Cc1cccs1)N(Cc1ccc(Cl)cc1)C(=O)c1ccncc1 (stereo unspecified) | 13.1 µM (active) |
| O=C(Nc1ccccc1)C1CC(=O)n2c(nc3ccccc32)N1 (stereo unspecified) | inactive |
| Cn1nc(C(F)(F)F)c(-c2ccc(F)cc2)c1NC(=O)CSCC(=O)O | inactive |
| CNS(=O)(=O)c1cccc(C(=O)OCC(=O)N2c3ccccc3NC(=O)C2(C)C)c1 | inactive |
| CC1CSc2nnc(CCc3ccccc3)n21 (stereo unspecified) | inactive |
| Cc1cc(C(=O)COC(=O)c2cccs2)c(C)n1-c1c(C)n(C)n(-c2ccccc2)c1=O | inactive |
| COc1ccc(CCn2c(=N)c(C(=O)NCc3ccco3)cc3c(=O)n4cccc(C)c4nc32)cc1 | 0.586 µM (active) |
| CCN(C(=O)c1cc([N+](=O)[O-])ccc1NCc1cccnc1)c1ccccc1 | inactive |
| COc1cccc(-c2coc3cc4oc(=O)c(CC(=O)O)c(C)c4cc23)c1 | inactive |
| O=C(CN1CCN(c2ccc(F)cc2)CC1)Nc1ccccc1 | inactive |
| CC(Cc1ccccc1)C(=O)N(C)Cc1ccccc1 (stereo unspecified) | inactive |
| COc1ccc(CNC(=O)COc2ccccc2C(=O)c2cnn(-c3ccccc3)c2)cc1OC | inactive |
| CC(C)Oc1ccc(CN2CCC(n3nccc3NC(=O)c3cccnc3)CC2)cc1 | inactive |
| COC(=O)c1ccc(NS(=O)(=O)c2cc3c4c(c2)C(C)C(=O)N4CCC3)cc1 (stereo unspecified) | inactive |
| C[C@H](NC(=O)c1nc[nH]c1C(=O)NCC(=O)OC(C)(C)C)C(=O)OCc1ccccc1 | inactive |
| O=C(O)C1C2C=CC(C2)C1C(=O)NCc1ccccc1 (stereo unspecified) | inactive |
| CCOC(=O)C(=O)C1C(=O)Nc2ccccc21 (stereo unspecified) | inactive |
| Cc1nc2ccccc2c(=O)n1-c1ccc(F)c(NC(=O)c2cccs2)c1 | inactive |
